Bioassay records (PubChem BioAssay)
FH mod = Identification of activators of human fumarate hydratase by quantitative high-throughput screening | Fumarate hydratase, mitochondrial (Homo sapiens), P07954 | FH coupled MDH/diaphorase resazurin fluorescence, 15 min | Potency, µM (top dose mostly 79.9 µM), for inactives: at the highest dose activity change, negative = inhibition, hits mostly inhibitors | 54,000 tested, 0.22% active; also: potency is read from the fitted curve at half-maximal effect; % is scaled to controls: 0 for no effect and ±100 for the full control effect; the screen sought activators but most active calls are inhibition curves; nearly all actives have a fitted effect of over 45% in size
NTMT1 inh = NTMT1 methyltransferase inhibition; Q9BV86; NTMT1 MTase-Glo SAH luminescence, purified enzyme; Potency, µM (doses to about 114 µM), inactives show top-dose activity change, negative = inhibition, usual class: inhibitors; 59,000 tested, 2.5% active; AID 1645870;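 also: potency is read from the fitted curve at half-maximal effect; plate controls were DMSO vehicle for no effect and no enzyme for full effect; nearly all actives have a fitted effect of over 65% in size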
Target sequence (Q9BV86 whole entry, looked up): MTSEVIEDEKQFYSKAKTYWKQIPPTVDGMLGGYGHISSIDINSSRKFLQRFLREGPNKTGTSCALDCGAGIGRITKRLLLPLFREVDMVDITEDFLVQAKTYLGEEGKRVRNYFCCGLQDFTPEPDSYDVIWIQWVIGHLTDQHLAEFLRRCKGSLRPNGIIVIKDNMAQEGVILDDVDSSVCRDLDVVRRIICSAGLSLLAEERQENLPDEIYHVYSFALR
OvCa metastasis = blocks SKOV3ip1 adhesion and invasion in omental model | SKOV3ip1-GFP adhesion/invasion on 3D omental model, fluorescence | Potency, µM (highest dose often 45.8 µM), for the others: at the highest dose activity change, negative = inhibition, most hits filed as inhibitors | 46,000 tested, 0.1% active;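 also: potency is read from the fitted curve at half-maximal effect; plate controls were DMSO wells for no effect and tomatine positive control wells for full effect; nearly all actives have a fitted effect of over 65% in size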
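qHTS, 4-pt dose (0.36-46 umol/L); SKOV3ip1-GFP, 1,200 cells/well, no FBS; primary omental fibroblast/mesothelial co-culture 48 h pre-grown; 2 h RT + 16 h 37 C; PBS wash, 4% PFA; GFP count 488/509 nm.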
GPR32 ag = agonists of human resolvin D1 receptor DRV1 (GPR32); O75388; CHO-K1 GPR32 beta-arrestin PathHunter luminescence, 90 min; zero percent set by DMSO-only wells; activation, % at 76.9 µM; 48,000 tested, 2.5% active; AID 1346428;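 active = activation of at least 60% and not above a set upper limit, about 1 call in 100 departs from these limits; inconclusive = activation of 40% to 60%, or above that upper limit; inactive = activation under 40%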; also: 0% is about no effect
Target sequence (O75388 whole entry, looked up): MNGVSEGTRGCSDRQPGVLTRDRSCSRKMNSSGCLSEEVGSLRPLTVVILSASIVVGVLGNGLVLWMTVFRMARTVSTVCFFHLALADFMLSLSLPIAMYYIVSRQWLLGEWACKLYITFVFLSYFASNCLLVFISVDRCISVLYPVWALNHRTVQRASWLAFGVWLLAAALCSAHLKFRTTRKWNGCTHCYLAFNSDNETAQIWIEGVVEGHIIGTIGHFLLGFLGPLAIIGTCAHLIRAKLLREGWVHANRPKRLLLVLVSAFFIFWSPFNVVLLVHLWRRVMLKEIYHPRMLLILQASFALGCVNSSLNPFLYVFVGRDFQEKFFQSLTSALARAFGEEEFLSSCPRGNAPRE
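Luminescent readout of beta-Gal complementation quantifies ligand-induced beta-arrestin association with GPR32 in CHO-K1 cells; 90 min compound incubation at 37 °C, detection 1 h at room temperature.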
Active calls of the source: *; i = inactive; ? = inconclusive; · = no result given; ! = not active in a repeat; [ ] = another dose, or the depositor's remark. Rows were chosen to be rich in hits. Some 3.8% of all compounds tested hit in one or more screens of this group. Unless noted, calls follow the shape of the dose curve; as a rule, active = well fitted curve in the direction sought with a large enough effect; inconclusive = small, poorly fitted or top-dose-only effect, or another doubt; inactive = no such curve, though single readings can be large; an effect the other way counts as inactive or inconclusive.

SMILES | FH mod | NTMT1 inh | OvCa metastasis | GPR32 ag
Cc1c(NC(=O)c2ccc(OC(C)C)cc2)cccc1-c1nc2ncccc2o1 | 5.6% | 7.1% | 6.6% | 88.9*
O=c1c(O)c(-c2ccc(O)cc2)oc2cc(O)cc(O)c12 | -12.9%[53.3 µM] | ? | 26.8% | ·
CCc1ccc(Sc2cc(C(=O)NCCCN3CCC(C)CC3)c3ccccc3n2)cc1 | -10.9% | -18.9% | 20.7% | 89.4*
NC[C@H]1O[C@@H](n2cnc3c(N)ncnc32)[C@H](O)[C@@H]1O | -21.5%[53.3 µM] | · | · | 3.0
Cc1ccc(-n2nc3ccc(NC(=O)Cc4ccc(Cl)cc4)cc3n2)cc1 | -8.5% | -26.8% | 2.1% | 21.4
CCC(=O)N1CCc2cc(S(=O)(=O)CCC(=O)N3CCN(c4cccc(C)c4)C(C)C3)ccc21 (stereo not drawn) | -11.6% | -17.7% | i | 66.0*
CCCN(CCC)CCCNC(=O)c1cc2c(=O)n(C)c3ccccc3c2s1 | ? | 50.1µM* | -20.2% | 16.5
CCN1CCN(c2nc3c(S(=O)(=O)c4ccc(C)cc4)nnn3c3ccsc23)CC1 | 3.5% | 79.4µM* | i | -5.6
Cc1ccc(C)c(NC(=O)CCc2c(C)n(C)c3cc(-c4ccccc4C)nn3c2=O)c1 | 6.5% | 8.5% | i | -11.5
Cc1ccc(CNC(=O)c2ccc3c(c2)c(C)c(C)n3Cc2ccccc2)o1 | -26.8% | 22.4µM* | -21.4% | -31.3
COc1cc(C2CC(=O)c3c([nH]c(C(=O)OCC4CCCCC4)c3C)C2)cc(OC)c1OC (stereo not drawn) | -0.6% | -24.4% | 18.4% | 1.7
COc1ccc(OC)c(NS(=O)(=O)c2ccc3[nH]c4c(c3c2)CCCCC4)c1 | ? | ? | i | 2.2
Cc1ccc(NC(=O)Cn2nnc(C(=O)NCCc3ccccc3)c2N)cc1Cl | -2.4% | ? | -2.5% | -7.3
COc1cc(NC(=O)CN(C)S(=O)(=O)c2ccc3[nH]c4c(c3c2)CCCC4)cc(OC)c1OC | -21.2% | -9.7% | i | 105.1*
C=CCc1ccccc1OCCn1c(C2CC(=O)N(Cc3ccc(F)cc3)C2)nc2ccccc21 (stereo not drawn) | ? | ? | ? | -24.1
Cc1ccc(-c2nc3sc(CCNC(=O)c4ccco4)c(C)n3n2)cc1 | -22.6% | 2.2% | 7.9% | 64.9*
COCCCNC(=O)c1sc2nc(C)c(C(=O)Nc3ccc(Cl)cc3)c(-c3ccc(Br)cc3)c2c1N | -4.6% | 9.0% | 1.6% | 64.1*
CCCCN(CC)C(=O)c1c[nH]c2ccc(S(=O)(=O)N(C)c3ccc(Cl)cc3)cc2c1=O | 1.1% | ? | 3.2% | 91.5*
CCOc1cccc(C(=O)Nc2nc3c(s2)CC(C(C)(C)C)CC3)c1 (stereo not drawn) | -40.0% | ? | -6.5% | -11.9
Cc1cc(F)ccc1S(=O)(=O)Nc1cc2c(C(=O)O)c(C)oc2c2ccccc12 | 15.8µM* | 3.7% | -0.7% | 6.1
O=C(CCc1ccccc1)NCCc1csc(-c2cccc(F)c2)n1 | -12.8% | -1.9% | -4.6% | 85.5*
Cc1cccc(-c2nc(SCc3cc(=O)c4c(C)cc(C)cc4[nH]3)n[nH]2)c1 | 6.3% | -8.1% | ? | 115.8*
Cc1ccc(-c2cc(C(=O)Nc3nc4ccccc4s3)c3ccccc3n2)cc1C | · | -16.8% | · | ·
CCn1ccc2c(OCC(=O)Nc3ccccc3C)cccc2c1=O | -27.0% | -6.8% | -2.9% | 44.7
CCOc1ccc(/C=C/c2nc3ccccc3n2S(=O)(=O)c2cccc(Cl)c2)cc1 | -17.0% | 5.01µM* | -14.4% | 69.8*
SMILES | FH mod | NTMT1 inh | OvCa metastasis | GPR32 ag
Cc1ccc(Cl)cc1NC(=O)c1ccc2snnc2c1 | 2.7% | 0.3% | -0.5% | 85.3*
N#Cc1cccc(NC(=O)C2CCN(S(=O)(=O)c3ccc4c(c3)CCCN4C(=O)C3CCC3)CC2)c1 | -13.1% | 2.9% | 2.5% | -8.0
CC(C)c1ccc(C2NC(=O)c3c(sc4c3CCN(C)C4)N2)cc1 (stereo not drawn) | 8.8% | 4.1% | -0.3% | -16.5
Cc1[nH]c2ccccc2c1CC(=O)N[C@@H](Cc1ccccc1)C(=O)N(C)c1ccccc1 | -0.8% | 1.2%[57.5 µM] | · | ·
CN(C)CCCNc1c2ccccc2nc2c1[nH]c1ccccc12 | 7.9% | 35.5µM* | · | ·
CCOC(=O)N1CCc2c(sc3c2c(=O)n(-c2ccc(CC)cc2)c(=O)n3CC(=O)c2ccccc2)C1 | -10.3% | 19.6% | -4.5% | -14.0
COc1ccc(OC)c(CCNC(=O)c2sc3nc4n(c(=O)c3c2C)CCCC4)c1 | -1.7% | -12.5% | i | -6.3
O=C(COc1ccccc1F)Nc1ccc2nc(SCCOc3ccccc3)sc2c1 | 1.8% | 10.9% | i | 98.9*
COc1ccc(CNC(=O)c2ccc(NC(=O)N3CCSc4ncccc43)cc2)cc1OC | 2.3% | -1.0% | i | -8.1
CC(C)N(CCCNC(=O)Nc1ccc(C(C)(C)C)cc1)C[C@H]1O[C@@H](n2cc(Br)c3c(N)ncnc32)[C@H](O)[C@H]1O | 2.2%[53.3 µM] | 19.2µM* | -26.0% | ·
CCCN1CCCc2cc(CN(CCCN3CCOCC3)C(=O)Nc3ccc(CC)cc3)ccc21 | -11.2% | -26.0% | -0.8% | 61.3*
CC(=O)Nc1ccc(S(=O)(=O)NCc2cccn2Cc2cccc(C)c2)cc1 | -14.5% | -1.5% | -3.3% | 87.9*
CC(=O)NC(Cc1c[nH]c2ccccc(=O)c12)C(=O)O (stereo not drawn) | -2.3% | ? | · | ·
CCCOc1ccccc1C(=O)Nc1nc2c(s1)CCCC2 | -14.7% | 79.4µM* | -1.1% | -33.0
CC(C)Cn1cc(NC(=O)Nc2cccc(C(F)(F)F)c2)c2ccccc2c1=O | ? | 8.9% | i | -15.4
Cc1ccc(OCCCC(=O)Nc2sc3c(c2C(N)=O)CCC(C)C3)cc1 (stereo not drawn) | · | · | 3.8% | 12.4
Cc1ccc2c(c1)c(=O)c1ccccc1n2CCCC(=O)Nc1ccc(F)cc1F | -4.9% | -4.1% | -3.7% | -6.3
CCN(CC)S(=O)(=O)c1nnc(NC(=O)c2ccc(C)cc2)s1 | -0.7% | 12.2% | 5.1% | 31.8
Cc1cc(SCc2sc(-c3ccc(C(F)(F)F)cc3)nc2C)ccc1OCC(=O)O | -5.1%[53.3 µM] | 79.4µM*! | 21.4% | ·
Nc1ccc(-c2ccc3ccccc3n2)cc1 | ? | · | · | 10.2
CCc1cccc(C)c1Nc1c(-c2ccc(N(C)C)cc2)nc2cnccn12 | ? | ? | i | 92.5*
Nc1ncnc2c1c(-c1ccc(Oc3ccccc3)cc1)nn2[C@@H]1CCCNC1 | 3.0% | -1.2%[57.5 µM] | · | ·
COc1ccc(-c2cn3c(n2)sc2cc(C(=O)NC(C)C45CC6CC(CC(C6)C4)C5)ccc23)cc1 (stereo not drawn) | ? | 12.6% | -3.2% | -8.3
COc1ccccc1NC(=O)OCC1CCN(C(=O)OC(C)(C)C)CC1 | -4.4% | 2.2%[57.5 µM] | · | ·
Cc1ccc(Cn2c(CO)cnc2SCc2ccc(F)cc2)cc1 | -1.1% | 11.9% | 1.3% | 13.7
COc1cc(Cl)c(NC(=O)CN(C)S(=O)(=O)c2ccc3c(c2)CCCC(=O)N3)c(OC)c1 | -16.4% | 9.4% | i | 66.9*
CC(C)NCC(O)COc1cccc2ccccc12 (stereo not drawn) | -9.0%[53.3 µM] | · | · | 1.4
